Inconclusive results are not listed. A call without a number means that no potency is given here. Calls of active or inactive are those of the source. The call rests on the fitted dose curve.

The first experiment in a line: qHTS assay for small molecule agonists of the p53 signaling pathway - cell viability (AID 651633).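 Further: p53RE-bla HCT reporter cells with a stable beta-lactamase p53 reporter; nearly all actives have a fitted effect of over 30% in size.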 Conditions: p53RE-bla HCT-116 viability, ATP luminescence, 16 h; series mostly up to 83.3 µM. An outline of the steps:
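Viability counter-read: CellTiter-Glo luminescence (30 min, room temperature) in the same p53RE-bla plates. These plates had been exposed to compounds for 16 h at 37 C.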
On to `NCC(=O)CCC(=O)O`, for which the Potency entry was “inactive”.

Consider `O=C1OC(=O)C2C3C=CC(C3)C12` (stereo unspecified), for which the Potency result was “inactive”.

For `C=C(C)C(=O)OCCOCC`, the Potency result was “inactive”.

In the case of `CC1(c2ccccc2)OC(C(=O)O)=CC1=O` (stereo unspecified), the Potency result was “inactive”.

For the molecule `C[N+](C)(C)CCOC(=O)CCC(=O)OCC[N+](C)(C)C`, the Potency result was “inactive”.

For the molecule `CCOC(=O)Cc1cccc2ccccc12`, the Potency result was “inactive”.

`CC(=O)c1ccc2c(c1)N(CCCN(C)C)c1ccccc1S2`: the Potency result is “inactive”.

Turning to `CN1CCN(C(c2ccccc2)c2ccccc2)CC1`, the Potency entry was “inactive”.

`Clc1ccc(Cn2c(CN3CCCC3)nc3ccccc32)cc1`: the Potency entry is “inactive”.

Take `CC1=CC=C(C(C)C)CC1`: the Potency result is “inactive”.

On to `C[C@H]1C[C@H]2[C@@H]3CCC4=CC(=O)C=C[C@]4(C)[C@@]3(Cl)[C@@H](O)C[C@]2(C)[C@@]1(O)C(=O)CO`, for which the Potency result is “inactive”.

For the molecule `CCCCCCCCO[C@@H]1O[C@H](CO)[C@@H](O)[C@H](O)[C@H]1O`, the Potency result was “inactive”.

As to `CC(C)(O)c1ccc(CNC(=O)c2cccnc2Oc2ccc(F)cc2)cc1`, the Potency result was “inactive”.

For the molecule `c1ccc(CNCCNCc2ccccc2)cc1`, the Potency entry is “inactive”.

Regarding `COC(C)OC`, the Potency result was “inactive”.

Take `CC(COCCO)OCCO` (stereo unspecified): the Potency result was “inactive”.

Take `O=S(=O)(Oc1ccc(Cl)cc1)c1ccccc1`: the Potency result was “inactive”.

Turning to `COS(=O)(=O)C(F)(F)F`, the Potency entry is “inactive”.

`CCNc1cc(O)ccc1C`: the Potency entry was “inactive”.

Turning to `Nc1cccc([N+](=O)[O-])c1`, the Potency entry was “inactive”.

In the case of `CC/C=C\CCOC(=O)CC`, the Potency result is “inactive”.

As for `O=C(c1ccc(F)cc1)C1CCN(CCn2c(=S)[nH]c3ccccc3c2=O)CC1`, the Potency result was “inactive”.

As to `CCN(CC)c1ccc2c(-c3ccccc3C(=O)O)c3ccc(=[N+](CC)CC)cc-3oc2c1`, the Potency entry is “inactive”.

On to `CC(C)CC(=O)C1C(=O)c2ccccc2C1=O`, for which the Potency entry is “inactive”.

Turning to `ClCCOCCOCCCl`, the Potency entry is “inactive”.

For the molecule `CCCCc1ncc(/C=C(\Cc2cccs2)C(=O)O)n1Cc1ccc(C(=O)O)cc1`, the Potency entry was “inactive”.

As to `CN(C)C(=O)NC1(c2ccccc2)CCN(CC[C@@]2(c3ccc(F)c(F)c3)CN(C(=O)c3ccccc3)CCO2)CC1`, the Potency result was “inactive”.

With `CC(=O)NO`, the Potency entry is “inactive”.

Take `COc1cc2nc(N3CCN(C(=O)C4COc5ccccc5O4)CC3)nc(N)c2cc1OC` (stereo unspecified): the Potency entry is “inactive”.

With `CC1=CCCC(C)(C)C12CCC(C)O2` (stereo unspecified), the Potency entry is “inactive”.

With `Nc1ccccc1S(=O)(=O)c1ccccc1`, the Potency result is “inactive”.

Take `COc1ccc(C(=O)c2ccc(OC)cc2O)c(O)c1`: the Potency entry was “inactive”.

Take `C#CCN(C)CCCOc1ccc(Cl)cc1Cl`: the Potency entry was “inactive”.

Turning to `C=CC1CC2C=CC1C2` (stereo unspecified), the Potency entry is “inactive”.

On to `CC(=O)c1ccc2c(c1)N(CCCN1CCC(CCO)CC1)c1ccccc1S2`, for which the Potency result is “inactive”.

In the case of `COC(=O)c1ccc(I)cc1S(=O)(=O)NC(=O)Nc1nc(C)nc(OC)n1`, the Potency result is “inactive”.

As for `C=C1[C@H]2CC[C@@H]3[C@H]2C(C)(C)CCC[C@]13C`, the Potency entry was “inactive”.

Take `COC(=O)C1=C(C)NC(COC(N)=O)=C(C(=O)OC(C)C)C1c1cccc(Cl)c1Cl` (stereo unspecified): the Potency result was “inactive”.

A further experiment is described as follows: qHTS assay for small molecules that induce genotoxicity in human embryonic kidney cells expressing luciferase-tagged ATAD5 - cell viability (AID 651634). Further: nearly all actives have a fitted effect of over 25% in size. Further: potency means the concentration at half of the fitted maximal effect. Conditions: HEK293T ATAD5-luc cells viability, CellTiter-Fluor, 15.5 h; series mostly up to 83.3 µM. An outline of the steps: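 Cytotoxicity counter-readout: after 15.5 hr compound treatment at 37C, live-cell protease activity in ATAD5-luciferase HEK293T cells measured by CellTiter-Fluor fluorescence, 30 min development at 37C.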
A general note: In qHTS, concentration-response curves come from the screen itself.
For the molecule `NCC(=O)CCC(=O)O`, the Potency result is “inactive”.

On to `O=C1OC(=O)C2C3C=CC(C3)C12` (stereo unspecified), for which the Potency entry was “inactive”.

For `C=C(C)C(=O)OCCOCC`, the Potency result was “inactive”.

For the molecule `CC1(c2ccccc2)OC(C(=O)O)=CC1=O` (stereo unspecified), the Potency entry is “inactive”.

For the molecule `C[N+](C)(C)CCOC(=O)CCC(=O)OCC[N+](C)(C)C`, the Potency entry was “inactive”.

As for `CCOC(=O)Cc1cccc2ccccc12`, the Potency result is “inactive”.

Take `CC(=O)c1ccc2c(c1)N(CCCN(C)C)c1ccccc1S2`: the Potency result was “inactive”.

For the molecule `CN1CCN(C(c2ccccc2)c2ccccc2)CC1`, the Potency entry is “inactive”.

For the molecule `Clc1ccc(Cn2c(CN3CCCC3)nc3ccccc32)cc1`, the Potency result was “inactive”.

Consider `CC1=CC=C(C(C)C)CC1`, for which the Potency entry is “inactive”.

For `C[C@H]1C[C@H]2[C@@H]3CCC4=CC(=O)C=C[C@]4(C)[C@@]3(Cl)[C@@H](O)C[C@]2(C)[C@@]1(O)C(=O)CO`, the Potency result was “inactive”.

As to `CCCCCCCCO[C@@H]1O[C@H](CO)[C@@H](O)[C@H](O)[C@H]1O`, the Potency result is “inactive”.

With `CC(C)(O)c1ccc(CNC(=O)c2cccnc2Oc2ccc(F)cc2)cc1`, the Potency entry was “inactive”.

In the case of `c1ccc(CNCCNCc2ccccc2)cc1`, the Potency result is “inactive”.

For the molecule `COC(C)OC`, the Potency entry was “inactive”.

Take `CC(COCCO)OCCO` (stereo unspecified): the Potency result is “inactive”.

As to `O=S(=O)(Oc1ccc(Cl)cc1)c1ccccc1`, the Potency result is “inactive”.

As for `COS(=O)(=O)C(F)(F)F`, the Potency result was “inactive”.

Turning to `CCNc1cc(O)ccc1C`, the Potency entry was “inactive”.

Take `Nc1cccc([N+](=O)[O-])c1`: the Potency entry is “inactive”.

For the molecule `CC/C=C\CCOC(=O)CC`, the Potency result is “inactive”.

Turning to `O=C(c1ccc(F)cc1)C1CCN(CCn2c(=S)[nH]c3ccccc3c2=O)CC1`, the Potency result is “inactive”.

Consider `CCN(CC)c1ccc2c(-c3ccccc3C(=O)O)c3ccc(=[N+](CC)CC)cc-3oc2c1`, for which the Potency was 21.7 µM (active).

For `CC(C)CC(=O)C1C(=O)c2ccccc2C1=O`, the Potency result was “inactive”.

`ClCCOCCOCCCl`: the Potency entry was “inactive”.

Consider `CCCCc1ncc(/C=C(\Cc2cccs2)C(=O)O)n1Cc1ccc(C(=O)O)cc1`, for which the Potency result was “inactive”.

Consider `CN(C)C(=O)NC1(c2ccccc2)CCN(CC[C@@]2(c3ccc(F)c(F)c3)CN(C(=O)c3ccccc3)CCO2)CC1`, for which the Potency entry is “inactive”.

In the case of `CC(=O)NO`, the Potency result is “inactive”.

`COc1cc2nc(N3CCN(C(=O)C4COc5ccccc5O4)CC3)nc(N)c2cc1OC` (stereo unspecified): the Potency entry was “inactive”.

Take `CC1=CCCC(C)(C)C12CCC(C)O2` (stereo unspecified): the Potency result is “inactive”.

In the case of `Nc1ccccc1S(=O)(=O)c1ccccc1`, the Potency entry was “inactive”.

As for `COc1ccc(C(=O)c2ccc(OC)cc2O)c(O)c1`, the Potency entry was “inactive”.

As to `C#CCN(C)CCCOc1ccc(Cl)cc1Cl`, the Potency entry is “inactive”.

Turning to `C=CC1CC2C=CC1C2` (stereo unspecified), the Potency result is “inactive”.

Take `CC(=O)c1ccc2c(c1)N(CCCN1CCC(CCO)CC1)c1ccccc1S2`: the Potency result was “inactive”.

On to `COC(=O)c1ccc(I)cc1S(=O)(=O)NC(=O)Nc1nc(C)nc(OC)n1`, for which the Potency result was “inactive”.

For the molecule `C=C1[C@H]2CC[C@@H]3[C@H]2C(C)(C)CCC[C@]13C`, the Potency result is “inactive”.

As to `COC(=O)C1=C(C)NC(COC(N)=O)=C(C(=O)OC(C)C)C1c1cccc(Cl)c1Cl` (stereo unspecified), the Potency result is “inactive”.
